Our source for the outcome and AC50 values is PubChem BioAssay (EPA / NIEHS).

The source made the active and inactive calls. The calls were made as follows: active = hit-call score of the fitted dose curve at least 0.9, where 1 is the maximum; inactive = score below 0.9.

A short description of the assay: ATG_AP_1_CIS: Attagene CIS-FACTORIAL HepG2 Assay for human Activator Protein 1 (AP-1) (AID 2282931). The note with it: HepG2 Attagene cis-factorial AP-1 reporter mRNA; actives raise or lower the signal. As to the method: ATG_CIS is a cell-based, multiplexed-readout assay that uses HepG2, a human liver cell line, with measurements taken at 24 hours after chemical dosing in a 24-well plate.ATG_AP_1_CIS is one of 52 assay component(s) measured or calculated from the ATG_CIS assay. It is designed to make measurements of mRNA induction, a form of inducible reporter, as detected with fluorescence intensity signals by Reverse transcription polymerase chain reaction (RT-PCR) and Capillary electrophoresis technology.Data from the assay component ATG_AP_1_CIS was analyzed into 1 assay endpoint. This assay endpoint, ATG_AP_1_CIS, was analyzed with bidirectional fitting relative to DMSO as the negative control and baseline of activity. Using a type of inducible reporter, measures of mRNA for gain or loss-of-signal activity can be used to understand the reporter gene at the transcription factor-level as they relate to the gene FOS and JUN. Furthermore, this assay endpoint can be referred to as a primary readout, because this assay has produced multiple assay endpoints where this one serves a reporter gene function. To generalize the intended target to other relatable targets, this assay endpoint is annotated to the dna binding intended target family, where the subfamily is basic leucine zipper.
Human liver HepG2 cells are transiently transfected with multiple reporter transcription units (MRTUs) in 6-well plates using FuGene 6 reagent (Roche; 3 ml FuGene/1 mg DNA). The MRTU constructs are regulated by a cis-regulating element (promoter). […] A major difference between the CIS and TRANS system is that in CIS activities of endogenous TFs are measured, whereas the TRANS assay evaluates changes in activities of exogenous, chimeric NR-Gal4 proteins. […] At the end of 24 hour incubation, total RNA was isolated using TriZol reagent (Invitrogen). The isolated RNA is then reverse-transcribed using oligo(dT) primer and Mo-MLV reverse transcriptase (Invitrogen) with DNAse I (Ambion) treatment for 30 min. The one-tenth of the produced cDNA was amplified by PCR using Taq DNA polymerase (Invitrogen) and two reporter sequence-specific primers. The PCR products were fluorescently labeled by primer extension with 6-arboxyfluorescein (6-FAM) 5'-labeled reporter sequence-specific primer (2 min at 95 C, 20 s at 68 C and 10 min at 72 C) and these products were digested with 5U of HpaI (New England Biolabs) for 2h at 37 C. The fragments were purified using Qiaquick PCR columns (Qiagen), analyzed on an ABI 3130xL genetic analyzer (Applied Biosystems) with peak positions identified by using a set of X-rhodamine (ROX)-labeled MapMarker1000 molecular weight standards (BioVentures). The raw capillary electrophoresis data was processed using Attagraph software (Attagene).
On to `CS(=O)(=O)c1ccc(C(=O)C2C(=O)CCCC2=O)c([N+](=O)[O-])c1`, for which the result was inactive.
Consider `CNC(=O)Oc1cccc2ccccc12`, for which the compound was classed as inactive.
Take `CCOP(=O)(OCC)Oc1nc(Cl)c(Cl)cc1Cl`: the result was inactive.
A word on the AC50: it is the concentration giving half of the maximal activity seen. For `Cc1cc(C)nc(Nc2ccccc2)n1`, the AC50 was 30.4 µM (active).
In the case of `COCC(=O)N(c1c(C)cccc1C)C(C)C(=O)OC` (stereo not given), the compound was classed as inactive.
For the compound `COC(=O)NC(=S)Nc1ccccc1NC(=S)NC(=O)OC`, the compound was classed as inactive.
For the compound `CCOP(=S)(OCC)Oc1nc(Cl)n(C(C)C)n1`, the compound was classed as inactive.
Regarding `Cc1ccc(N=CN(C)C=Nc2ccc(C)cc2C)c(C)c1`, the call was inactive.
For the compound `O=c1n(Cl)c(=O)n(Cl)c(=O)n1Cl`, the call was inactive.
As for `CN/C(=N\[N+](=O)[O-])NCc1cnc(Cl)s1`, the compound was classed as inactive.
As to `CCCCC(O)(Cn1cncn1)c1ccc(Cl)cc1Cl` (stereo not given), the AC50 was 50 µM (active).
Take `CC(C)(C)C(=O)C(Oc1ccc(Cl)cc1)n1cncn1` (stereo not given): the AC50 is 74.2 µM (active).
As to `COCC(C)N(C(=O)CCl)c1c(C)csc1C` (stereo not given), the compound was called inactive.
Still for that read-out and setting: with `CCCC(=NOCC)C1=C(O)CC(CC(C)SCC)CC1=O` (stereo not given) the entry was “inactive”.
In the case of `O=P(O)(O)CCCl`, the call was inactive.
Turning to `C=C(C)CN(CC)c1c([N+](=O)[O-])cc(C(F)(F)F)cc1[N+](=O)[O-]`, the call was inactive.
For the compound `CC(C)Nc1nc(Cl)nc(NC(C)C)n1`, the result was inactive.
For the compound `CNC(=O)N(C)c1nnc(C(C)(C)C)s1`, the call was inactive.
Take `CC(C)N1C(=O)c2ccccc2NS1(=O)=O`: the result was inactive.
As for `Cc1c(COC(=O)[C@@H]2[C@H](/C=C(\Cl)C(F)(F)F)C2(C)C)cccc1-c1ccccc1`, the outcome was inactive.
Turning to `CN=C=S`, the AC50 was 13.5 µM (active).
In the case of `CCCN(CC)CC1COC2(CCC(C(C)(C)C)CC2)O1` (stereo not given), the AC50 was 19.7 µM (active).
Take `COP(=S)(OC)SCn1nnc2ccccc2c1=O`: the AC50 is 76.6 µM (active).
On to `Nc1cnn(-c2ccccc2)c(=O)c1Cl`, for which the compound was classed as inactive.
`CC(C)NC(=O)N1CC(=O)N(c2cc(Cl)cc(Cl)c2)C1=O`: the compound was classed as inactive.
Take `O=C1C2CC=CCC2C(=O)N1SC(Cl)(Cl)Cl` (stereo not given): the compound was called inactive.
Consider `COCc1cnc(C2=NC(C)(C(C)C)C(=O)N2)c(C(=O)O)c1` (stereo not given), for which the call was inactive.
Regarding `CCCCOCN(C(=O)CCl)c1c(CC)cccc1CC`, the call was inactive.
As to `CCC(C)n1c(=O)[nH]c(C)c(Br)c1=O` (stereo not given), the outcome was inactive.
On to `CCOc1cc(C(C)(C)C)ccc1C1COC(c2c(F)cccc2F)=N1` (stereo not given), for which the call was inactive.
Consider `O=C(Nc1ccccc1-c1ccc(Cl)cc1)c1cccnc1Cl`, for which the call was inactive.
Consider `CCOc1nc(C(Cl)(Cl)Cl)ns1`, for which the result was inactive.
Turning to `CCNP(=S)(OC)O/C(C)=C/C(=O)OC(C)C` (stereo not given), the result was inactive.
Consider `N#Cc1c[nH]cc1-c1cccc2c1OC(F)(F)O2`, for which the result was inactive.
On the same count and under the same terms, with `O=C(O)c1c(Cl)ccc2cc(Cl)cnc12` the entry was “inactive”.
For the compound `Cc1cnc(C2=NC(C)(C(C)C)C(=O)N2)c(C(=O)O)c1` (stereo not given), the compound was called inactive.
In the case of `COP(=S)(OC)Oc1ccc([N+](=O)[O-])c(C)c1`, the AC50 is 68 µM (active).
With `Cn1c(-c2ccccc2)cc(-c2ccccc2)[n+]1C`, the result was inactive.
`OC(c1ccc(Cl)cc1)(c1ccc(Cl)cc1)C(Cl)(Cl)Cl`: the call was inactive.
The same measure, in the same setting: the entry for `Nc1c(Cl)c(F)nc(OCC(=O)O)c1Cl` is “inactive”.
